Screens deposited in PubChem BioAssay by National Center for Advancing Translational Sciences (NCATS).
Shown are actives, neighbours in structure and some others; about 3.3% of the full set was active somewhere.
Sm TGR block = blocks Schistosoma mansoni thioredoxin glutathione reductase. AID 485364. Potency, µM (top dose mostly 114 µM), inactives show at the top dose activity change, negative = inhibition, most hits filed as inhibitors. 360,000 compounds, 3% hits. Q962Y6. purified TGR, DTNB reduction, TNB absorbance 405 nm; also: nearly all actives have a fitted effect of over 60% in size
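TGR 20 nM + NADPH 100 uM (dispensed conc.), cpd preinc 15 min RT; start with NADPH (500 uM addition) then DTNB (15 mM addition). Kinetic TNB absorbance, 405 nm filter. Four-parameter Hill fit across titration.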
AmpC no deterg = inhibitors of E. coli AmpC beta-lactamase without detergent | AID 485341 | Potency, µM (series often up to 57.1 µM), for the others: at the top dose activity change, negative = inhibition, most hits filed as inhibitors | P00811 | AmpC nitrocefin hydrolysis, absorbance 480 nm, 0.0001% Triton | 330,000 compounds, 0.52% hits;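 also: plate controls were no compound for no effect and no enzyme for full effect; nearly all actives have a fitted effect of over 20% in size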
Target sequence (P00811 whole entry, looked up): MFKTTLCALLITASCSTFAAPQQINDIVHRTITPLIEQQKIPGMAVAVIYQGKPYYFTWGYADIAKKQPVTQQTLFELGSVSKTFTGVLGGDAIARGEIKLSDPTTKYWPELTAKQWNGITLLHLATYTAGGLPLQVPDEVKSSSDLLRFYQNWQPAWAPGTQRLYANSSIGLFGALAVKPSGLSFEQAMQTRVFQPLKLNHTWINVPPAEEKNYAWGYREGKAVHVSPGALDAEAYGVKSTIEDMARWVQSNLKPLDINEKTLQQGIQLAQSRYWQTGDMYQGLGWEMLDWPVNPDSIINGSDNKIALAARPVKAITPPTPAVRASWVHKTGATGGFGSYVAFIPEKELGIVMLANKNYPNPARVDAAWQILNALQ
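AmpC (5.3 nM in the dispensed reagent) in 20 mM phosphate pH 7.0 with 0.01% (detergent screen) or 0.0001% Triton X-100 was preincubated with compounds for 15 min at room temperature. Nitrocefin was then added from an 800 uM solution, and hydrolysis was followed at 480 nm.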
AmpC inh detg = inhibitors of E. coli AmpC beta-lactamase with detergent; P00811; Potency, µM (top dose mostly 114 µM), without a hit: top-dose activity change, negative = inhibition, hits mostly inhibitors; AID 485294; 370,000 compounds, 0.041% hits; AmpC hydrolysis of nitrocefin, absorbance 480 nm, 0.01% Triton;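 also: 0% = no-compound wells and -100% = no-enzyme wells; nearly all actives have a fitted effect of over 25% in size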
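20 mM phosphate pH 7.0 + 0.01% (detergent screen) or 0.0001% Triton X-100; 5.3 nM AmpC reagent; cpd preinc 15 min RT; nitrocefin (800 uM stock) to start; A480 q20 s × 4 min; Activity was normalised to no-enzyme and no-compound control wells.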
* hit, by the source's call; ? = inconclusive; / = no result given; [ ] = remark or other dose. Calls follow the shape of the dose curve; as a rule, active = well fitted curve in the direction sought with a large enough effect; inconclusive = small, poorly fitted or top-dose-only effect, or another doubt; inactive = no such curve, though single readings can be large; an effect the other way counts as inactive or inconclusive. Unless noted, % is scaled to controls: 0 for no effect and ±100 for the full control effect; potency is read from the fitted curve at half-maximal effect.

SMILES	Sm TGR block	AmpC no deterg	AmpC inh detg
COc1ccc(OC)c(NC(=O)C2=C(C)C(=O)OC23CCN(C(C)C)CC3)c1	?	/	2%
COc1ccc(N2C(=O)[C@@H]3[C@H](C2=O)[C@H](C(=O)c2ccc(OC(C)=O)cc2)N2N=CC=C[C@@H]32)cc1	?	156%	-11%
CCC(C)Sc1ccc([C@@H]2[C@@H]3C(=O)N(C)C(=O)[C@@H]3[C@]3(C(=O)OC)CCCCN23)cc1 (stereo not given in full)	?	13%	?
COC(=O)CCc1nc2ccccc2nc1OC	6%	-7%	4%
NC(=O)c1c(N)sc2c1CCCC2	13µM*	-26%	?
CC(=O)Oc1c(Br)cc(N(C(C)=O)S(=O)(=O)c2ccccc2)c2ccccc12	3.5µM*	-8%	0%
Cc1cc(C)cc(NC(=O)[C@@H](NC(=O)c2ccco2)C(C)C)c1	-14%	-2%	?
CC(C)c1ccc(NC(=O)/C(C#N)=C/c2ccncc2)cc1	-5%	31%	-5%
Cc1nnc(SC(C)C(=O)Nc2ccc(N3CCOCC3)cc2)n1Cc1ccccc1 (stereo not given)	-13%	14%	0%
O=C(c1ccco1)N1CCN(C(=O)c2cc3c(s2)-c2ccccc2OC3)CC1	25µM*	70%	?
CCOc1ccc(NC(=O)C2CCCN(c3ccc(Sc4ccc(C)cc4)nn3)C2)cc1 (stereo not given)	-2%	/	14%
COc1ccc(C(C(=O)NC2CCCCC2)N(C(=O)CCl)c2ccc(C)cc2)cc1 (stereo not given)	4%	-6%	-12%
FC(F)Sc1ccc(NC(=S)NCc2ccccc2)cc1	4%	-33%	7%
COc1ccccc1NC1=C(N2CCCCC2)C(=O)c2ccccc2C1=O	?	-24%	-1%
CCN(CC)S(=O)(=O)c1ccc(NC(=O)c2c(C)oc3ncnc(N4CCCCC4)c23)cc1	0%	/	14%
CC1CCC(NC(=O)c2ccc(CSc3nc4ccncc4n3Cc3ccc(F)cc3)cc2)CC1 (stereo not given)	3%	/	19%
Cc1cccc(C)c1NC(=S)NCc1ccncc1	28µM*	-30%	3%
CC(C)(C)c1ccc(C(=O)Nn2c(CCC(=O)O)ccc2-c2cccs2)cc1	50µM*	-28%	4%
CN(C)Cc1c(C(=O)N/N=C/c2cccs2)nnn1-c1nonc1N	-6%	-17%	-11%
CSC1=C(C#N)C(c2ccc(Cl)cc2)C2=C(CC(C)(C)CC2=O)N1 (stereo not given)	28µM*	-43%	-18%
O=C(NC(=S)Nc1ccccc1[N+](=O)[O-])c1cncc(Br)c1	20µM*	-28%	-9%
COc1ccccc1NC(=O)c1cc(S(=O)(=O)NCCC2=CCCCC2)ccc1F	6%	/	8%
Cc1ccc(/C=C2/C(=O)NC(=O)N(Cc3ccc(F)cc3)C2=O)o1	20µM*	-26%	1%
Cc1ccc(-n2c(C)cc(C(=O)CN3CCCCC3)c2C)cc1	-4%	-11%	2%
CC(=O)c1cccc(NC(=S)Nc2cccc3ccccc23)c1	?	-31%	-15%
SMILES	Sm TGR block	AmpC no deterg	AmpC inh detg
Cc1cccc2sc(N(CCN3CCOCC3)C(=O)CCS(=O)(=O)c3ccccc3)nc12	45µM*	77%	0%
COCCCn1c(C)cc(C(=O)COC(=O)C23CC4CC(CC(O)(C4)C2)C3)c1C	-14%	147%	-10%
CC(=O)c1cccc(NC(=O)Cc2cccs2)c1	-34%	-34%	-11%
CCOP1(=O)OCC2OC(n3cnc4c(N)ncnc43)C(O)C2O1 (stereo not given)	0%	3%	1%
O=C(CCCCCNC(=S)Nc1ccc(Cl)cc1)C[N+](=O)[O-]	-23%	20µM*	0%
O=C(NC1CC1)C1=C[C@H](C2CCCCC2)C[C@H](OCCCCO)O1	-5%	123%	-1%
CCOC(=O)C1=C(O)/C(=C/c2ccc(CNC(=O)C(=O)Nc3ccc(C)cc3)o2)N=C1C	18µM*	-24%	1%
O=C(CCc1nc2ccccc2c(=O)[nH]1)Nc1nnc(SCc2ccc(F)cc2)s1	-8%	-11%	-5%
CCCCn1c(SCC(=O)NCc2ccco2)nc2cc(S(N)(=O)=O)ccc21	50µM*	-23%	-3%
O=C1C=C(NC2=CC3OC(c4ccccc4)OCC3OC2=O)CCC1 (stereo not given)	25µM*	-14%	-18%
Cc1ccc(S(=O)(=O)Nc2nc(C)c(C(=O)NN)s2)cc1	71µM*	?	-3%
CSCCC(NC(=O)c1ccc(Cl)cc1Cl)C(=O)NNC(=O)c1ccncc1 (stereo not given)	-2%	-23%	-6%
O=C1Nc2ccccc2N=C(c2ccccc2)C1N1CCOCC1 (stereo not given)	1%	-18%	-13%
COc1ccc(CC(=O)N/N=C\c2cc(Br)c(O)c(Br)c2)cc1	-21%	-50%	-2%
O=C(O)C1=C[C@H](c2ccc(Br)cc2)C[C@H](OCCCCO)O1	?	-13%	3%
CCN(c1cccc(C)c1)C1C(=O)c2ccccc2N1C(C)=O (stereo not given)	22µM*	-27%	0%
Cc1ccc(NC(=O)C(c2ccccc2)N2Cc3ccccc3C2=O)cc1Cl (stereo not given)	0%	/	18%
N#CC1=C(N)Oc2cc(O)ccc2C1c1ccc(Br)s1 (stereo not given)	-26%	-40%	-18%
COc1ccccc1C(=O)NC(=O)COC(=O)CCOc1ccccc1C	5%	20%	-15%
COc1ccc(C)cc1NC(=O)CSc1nnc(-c2ccccn2)n1Cc1ccco1	10%	66%	3%
Cc1ccc(CSc2oc(-c3ccco3)nc2S(=O)(=O)c2ccc(C)cc2)cc1	-7%	/	16%
Cc1nc2ccccc2nc1CN1CCN(Cc2ccc(F)c(F)c2)C(CCO)C1 (stereo not given)	14µM*	58%	-2%
O=C(CNC(=O)c1ccc2ccccc2c1)NCc1ccccc1F	-1%	-24%	6%
Cc1ccnc(SCC(=O)N2CCc3ccccc3C2)n1	32µM*	75%	0%
Cn1c(=S)[nH]c2sc3c(c2c1=O)CCC(C(C)(C)C)C3 (stereo not given)	?	-29%	-15%
CCCCc1nc2ccccc2c(=O)n1-c1ccc(O)cc1	0%	-16%	-10%
COc1ccc(NC(=O)c2cc(-c3ccc(C)c(C)c3O)n[nH]2)cc1Cl	-2%	18µM*	?
O=[N+]([O-])c1ccc(Nc2ccccc2)nc1	-11%	-24%	?
